Screening results: PubChem BioAssay, several laboratories
V-ATPase pHluor = regulators of yeast V-ATPase proton pumping, primary screen, pHLuorin cytosolic pH fluorescence | AID 504577, 2011 | hit rate 0.37% among 350,000 | response, % at 10 µM | S. cerevisiae; in the data active means response mostly above about 7.3%, no sharp cut-off; inactive means mostly below about 5.4%; further: actives read high
Exocytosis inh = LAMP-1 surface exposure blockers, TALL-104 cells – cell-based, flow cytometry, MLPCN library, primary screen; TALL-104 LAMP-1 surface exposure; cells stimulated with thapsigargin and PMA; inhibition, % at 10 µM; hit rate 0.66% among 360,000; AID 651702, 2012;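 active means inhibition above about 55%, limit read from the data; inconclusive means no clear call, values can overlap the other calls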
m5-HT2A agonist = mouse Htr2a agonists via beta-arrestin recruitment, primary screen, cell-based, luminescence. 5-hydroxytryptamine receptor 2A (Mus musculus), P35363. CHO-K1 mHTR2A beta-arrestin complementation; percent of 30 µM serotonin response. activation, % at 7.6 µM. hit rate 0.66% among 360,000. AID 624169, 2012;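 active means activation above a run cutoff, the mean activation of all tested compounds plus 3 SD, cut at about 14% in these data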
VLA-4 inh = inhibition in human VLA-4 binding assay, primary screen, VLA-4 allosteric modulator project, MLPCN library, flow cytometry, VLA-4 expressing cells; Integrin alpha-4 (Homo sapiens), P13612; ligand binding flow cytometry; inhibition, % (about 7 µM as worked out from the volumes in the protocol); hit rate 0.2% among 330,000; AID 2557, 2010; in the data active means inhibition above about 50%
MEX-5 binding = MEX-5 zinc finger RNA-binding disruptors – biochemical, C. elegans, fluorescence polarization, MLPCN library, primary screen. Zinc finger protein mex-5 (Caenorhabditis elegans), Q9XUB2. MEX-5/FITC-TCR2 RNA binding; hits give low values. activity score (negative = inhibition of binding), % at 10 µM. hit rate 0.38% among 300,000. AID 1832, 2009;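 active means inhibition past about -25% in most replicates, and total fluorescence under double the plate's negative control median, limit read from the data; inconclusive means replicates evenly split on the limit, or fluorescence at least double controls; inactive means too little inhibition in most replicates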
Target sequence (Q9XUB2 whole entry, looked up): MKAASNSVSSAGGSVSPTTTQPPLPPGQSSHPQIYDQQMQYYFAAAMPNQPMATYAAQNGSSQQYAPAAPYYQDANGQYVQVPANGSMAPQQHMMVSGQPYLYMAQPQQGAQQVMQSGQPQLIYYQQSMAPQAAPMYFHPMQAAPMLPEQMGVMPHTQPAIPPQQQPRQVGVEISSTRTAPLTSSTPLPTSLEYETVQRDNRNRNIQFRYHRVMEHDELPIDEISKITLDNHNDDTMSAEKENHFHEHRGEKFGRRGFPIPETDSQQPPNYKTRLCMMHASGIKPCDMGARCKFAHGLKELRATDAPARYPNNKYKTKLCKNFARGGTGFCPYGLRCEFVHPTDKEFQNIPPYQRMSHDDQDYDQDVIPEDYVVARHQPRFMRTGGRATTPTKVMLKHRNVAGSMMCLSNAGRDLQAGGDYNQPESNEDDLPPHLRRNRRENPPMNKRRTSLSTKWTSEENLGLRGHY
GASC-1 inh = inhibitors of GASC-1 histone demethylase, primary screen, biochemical, fluorescence, DELFIA europium; Lysine-specific demethylase 4C (Homo sapiens), Q9H3R0; GST-JMJD2C(1-420) H3K9me3 demethylation; AID 2099, 2009; hit rate 0.069% among 330,000; inhibition, % at 2.35 µM;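 active means more than half of a compound's replicate wells show inhibition beyond 50%, single wells judged on their own value; inconclusive means some, but no more than half, of replicates pass 50% inhibition; inactive means no replicate passes 50% inhibition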;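 further: signal counts dimethyl H3K9 product captured on neutravidin plate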
V-ATPase pH SP = yeast V-ATPase proton pumping modulators, confirmation, S. cerevisiae, pH-sensitive GFP, second cherry-pick; hit rate 2% among 980; response, % at 10 µM; S. cerevisiae pHLuorin cytosolic pH, V-ATPase proton transport; shares compounds with V-ATPase pHluor; in the data active means response above about 24%
Large screens that a line does not name were inactive (follow-up assays come after a bar, where shown). An excerpt weighted towards active compounds, which were near 2.2% of everything screened.

CCn1cc(S(=O)(=O)N2CCN(Cc3cccc(Cl)c3)CC2)cn1	V-ATPase pHluor 6.1 | V-ATPase pH SP inactive
CCOc1ccc(CCNC(=O)COC(=O)c2ccc(S(C)(=O)=O)cc2)cc1OCC	V-ATPase pHluor 14.9 | V-ATPase pH SP inactive
CC(Sc1nnnn1-c1ccc(O)cc1)C(=O)NC1CCCCC1C (centres undefined)	none
COc1cc(-c2nc(-c3cccc(C)c3)no2)cc(OC)c1OC	V-ATPase pHluor 8.1 | V-ATPase pH SP inactive
CCn1cc(C(=O)N(C)c2ccccc2F)c2cc(OC)c(OC)cc2c1=O	none
Cc1nn(-c2ccccc2)c(C)c1C(=O)OCC(=O)Nc1ccccc1Cl	none (no result: VLA-4 inh, MEX-5 binding, GASC-1 inh)
O=C(Nc1ccc(N2CCOCC2)cc1Cl)C1CCN(C(=O)OCc2ccccc2)CC1	V-ATPase pHluor 10 | V-ATPase pH SP inactive
CN(C)C(=O)CN1CCN(c2nc3nonc3nc2N2CCCCC2)CC1	V-ATPase pHluor 12.7 | V-ATPase pH SP inactive
CC(C)N(C(=O)CSc1nnnn1C1CCCC1)C(C)C	V-ATPase pHluor 8.1 | V-ATPase pH SP inactive
CCc1cc(=O)oc2cc(C)cc(OC(C)C(=O)NCCCn3ccnc3)c12 (centres undefined)	none
C=C(C)c1cccc(C(C)(C)NC(=O)Nc2nnc(C(C)C)s2)c1	none
CCCN(C(=O)COC(=O)CCC(=O)c1ccccc1)c1c(N)n(Cc2ccccc2)c(=O)[nH]c1=O	V-ATPase pHluor 9.1 (no result: VLA-4 inh, MEX-5 binding, GASC-1 inh) | V-ATPase pH SP inactive
Cc1ccc(Nc2nc3ccc(Cl)cc3n3cnnc23)cc1F	none
CCCCCn1nc(C(=O)N(CC(C)C)c2c(N)n(CCCC)c(=O)[nH]c2=O)c2ccccc2c1=O	V-ATPase pHluor 22 | V-ATPase pH SP inactive
CN1C[C@@H]2[C@@H]3C(=O)N(Cc4ccccc4)C(=O)[C@@H]3[C@](C)(C1=O)N2C(=O)c1ccc(Br)cc1	none (no result: VLA-4 inh, MEX-5 binding, GASC-1 inh)
CC(C)Oc1cc(F)ccc1-c1cc(C(=O)NCc2ccccc2)[nH]n1	none (no result: V-ATPase pHluor, VLA-4 inh, MEX-5 binding, GASC-1 inh)
CCOc1cc(/C=C2/C(=O)ON=C2C)ccc1OCc1ccccc1	none (no result: V-ATPase pHluor, Exocytosis inh, m5-HT2A agonist)
Cc1ccc(C(=O)OCC(=O)Nc2ccccc2Cl)c(O)c1	none
Cc1cccc(NCCC(=O)c2ccc([N+](=O)[O-])cc2)c1C	V-ATPase pHluor 95.9, Exocytosis inh 106.6 | V-ATPase pH SP inactive
CCn1c(=N)n(CC(O)c2ccccc2)c2ccccc21 (centres undefined)	V-ATPase pHluor 28 | V-ATPase pH SP inactive
C/C=C/C1=CC(=O)C[C@H](c2ccc(OC)c(OC)c2)C1	none (no result: MEX-5 binding)
CCOC1=C2CN(S(=O)(=O)c3ccc(C)cc3)CC[C@@H]2N(S(=O)(=O)c2ccc(C)cc2)[C@H](c2ccccc2)C1	none (no result: V-ATPase pHluor, VLA-4 inh, MEX-5 binding, GASC-1 inh)
Cc1nn(CC2CC2)c(=O)n1-c1ccc(Cl)cc1	none | V-ATPase pH SP inactive
COC(=O)c1cc(C#N)c(N2CC(C)OC(C)C2)nc1C (centres undefined)	none
CCS(=O)c1scc(-c2ccc(Cl)cc2)c1C#N (centres undefined)	V-ATPase pHluor 9.0 | V-ATPase pH SP inactive
O=C(O)C1CCN(C(=O)c2ccc(Cl)cc2)CC1	none
COc1ccc(OC)c(-c2cnc(OC(C)(C)C)nc2OC(C)(C)C)c1	none
O=C(CN1CCN(S(=O)(=O)c2ccc(F)c(F)c2)CC1)Nc1ccccc1C(=O)NC1CC1	none (no result: MEX-5 binding, GASC-1 inh)
COc1ccccc1CN1CC(C(=O)NCCCc2ccc(F)cc2)CCC1=O (centres undefined)	V-ATPase pHluor 12.6 | V-ATPase pH SP inactive
CCOC(=O)c1[nH]c(=O)c2ccccc2c1O	none | V-ATPase pH SP inactive
NS(=O)(=O)c1ccc(CNC(=O)c2cc(=O)c3cc(Cl)ccc3o2)cc1	none
O=C(O)C1CC=CCC1C(=O)NNc1c(Cl)cc(Cl)cc1Cl (centres undefined)	V-ATPase pHluor 12 | V-ATPase pH SP inactive
COCCN(C(=O)COC(=O)CCn1c(C)csc1=O)c1c(N)n(Cc2ccccc2)c(=O)[nH]c1=O	V-ATPase pHluor 15 | V-ATPase pH SP inactive
CCOC(=O)C(=O)c1cn(C2OCC(OC(C)=O)C(OC(C)=O)C2OC(C)=O)c2ccccc12 (centres undefined)	V-ATPase pHluor 14 | V-ATPase pH SP inactive
